The supplement of paper PMC12340641
Structures can show the parent of a compound that is named as a salt.

Assays:
[1] = target: IKZF1 (dCK*-IKZF1 fusion in HEK293FT) (UniProt Q13422); assay: inhibition of IKZF1 HTRF signal (DMSO = 0%, pomalidomide 10 uM = 100%); higher = lower IKZF1 protein level; settings: compound concentration: 5 uM, overnight (~20 h)
Summary of the method: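 For percent inhibition of IKZF1 signal, each plate was normalised to vehicle and to a reference degrader. Cells were HEK293FT stably expressing an IKZF1 fusion, plated at 2000/well in 384-well format and treated overnight at 37 °C with 5 μM compound, one well each. Lysates were probed overnight with a commercial HTRF total-IKZF1 antibody kit, with the 665/620 nm ratio background-subtracted and vehicle and degrader fixed at 0% and 100%.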

[2] = test system: HEK293FT dCK*-only; assay: relative growth in counter assay (no AraC = 100%, AraC + DMSO = 0%); higher = more growth rescue independent of IKZF1; settings: compound concentration: 5 uM; AraC concentration: 0.3 uM; overnight pretreatment + 4 days AraC
Summary of the method: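 HEK293FT cells carrying only an engineered kinase construct were plated at 300 per well (384-well) and given 5 μM compound 2 h later. Following overnight at 37 °C, a nucleoside suicide substrate (0.3 μM) plus medium was added for 4 days. Hoechst 33342-stained nuclei were imaged and counted on day 5, with 100% assigned to wells without suicide substrate and 0% to substrate plus vehicle on each plate.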

[3] = test system: HEK293FT dCK*-IKZF1; assay: relative growth recovery (pomalidomide 10 uM = 100%, DMSO = 0%); higher = more growth rescue (IKZF1 fusion degradation); settings: compound concentration: 5 uM; AraC concentration: 0.3 uM; overnight pretreatment + 4 days AraC
Summary of the method: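 Means of duplicates from different days are given for growth recovery, normalised per plate against a reference degrader and vehicle. The reference degrader set the 100% level and vehicle the 0% level. HEK293FT cells stably expressing a deoxycytidine kinase–IKZF1 fusion (300/well, 384-well) received 5 μM compound 2 h after seeding and, after overnight at 37 °C, 0.3 μM of a nucleoside suicide substrate plus medium for 4 days. Nuclei stained with Hoechst 33342 were then counted by whole-well imaging on day 5.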

Chain of IKZF1 (dCK*-IKZF1 fusion in HEK293FT) (Q13422 whole entry, looked up, the tested form may be a part): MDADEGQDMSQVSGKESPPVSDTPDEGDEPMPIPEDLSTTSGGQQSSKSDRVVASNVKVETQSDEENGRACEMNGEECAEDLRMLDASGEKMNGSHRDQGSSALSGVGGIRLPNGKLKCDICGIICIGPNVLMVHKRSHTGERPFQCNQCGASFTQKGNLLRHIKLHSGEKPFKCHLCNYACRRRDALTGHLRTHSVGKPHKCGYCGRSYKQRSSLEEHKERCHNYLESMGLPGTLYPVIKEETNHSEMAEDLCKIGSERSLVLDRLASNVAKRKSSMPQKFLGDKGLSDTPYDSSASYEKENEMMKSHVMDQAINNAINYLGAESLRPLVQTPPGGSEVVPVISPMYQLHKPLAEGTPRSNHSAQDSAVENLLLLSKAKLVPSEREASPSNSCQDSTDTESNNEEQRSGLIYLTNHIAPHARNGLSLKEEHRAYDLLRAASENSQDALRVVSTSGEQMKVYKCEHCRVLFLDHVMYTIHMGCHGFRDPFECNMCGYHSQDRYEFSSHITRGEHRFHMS

Row | SMILES | inhibition of IKZF1 HTRF signal [1] | relative growth in counter assay [2] | relative growth recovery [3]
1 | O=C1Nc2c(ccc(Cl)c2Cl)C1=NO | -26.5% | -8.31% | -2.38%
2 | CCN(CC)CCCC(C)Nc1nc(C)cc(Nc2ccc3nc(C)cc(N)c3c2)n1 (stereo not drawn) | -45.1% | -7.4% | 0.345%
3 | CC[C@H](CO)Nc1nc(Nc2cccc(-c3ccccn3)c2)c2ncn(C(C)C)c2n1 | -29.5% | -0.26% | -2.95%
4 | O=C(Nc1cc(C(F)(F)F)cc(C(F)(F)F)c1)Nc1c(Br)cc(Br)cc1-c1nnn[nH]1 | -17% | -2.42% | -4.01%
5 | CC[n+]1c(-c2ccccc2)c2cc(N)ccc2c2ccc(N)cc21 | 39.8% | -32.8% | -12.2%
6 | CC(=O)Nc1ncc([N+](=O)[O-])s1 | 6.78% | 5.87% | -3.04%
7 | COC(=O)C1=C(C)NC(C)=C([N+](=O)[O-])C1c1ccccc1C(F)(F)F (racemic) | -43.6% | -7.91% | -0.605%
8 | C=CCc1ccc(O)c(-c2cc(CC=C)ccc2O)c1 [Magnolol] | -27.1% | -9.5% | 2.08%
9 | CCOC(=O)Nc1ccc2c(c1)N(C(=O)CN(C)C)c1ccccc1CC2 [Tiracizine] | 1.99% | 0.34% | -0.145%
10 | NC(=O)N1c2ccccc2CC(O)c2ccccc21 (stereo not drawn) [licarbazepine] | -28.1% | -2.99% | 0.095%
11 | N#CC(c1ccccc1)(c1ccccc1)c1ccccc1Cl | -37.8% | 1.13% | -0.3%
12 | Cc1cc(C2CCCCC2)n(O)c(=O)c1 | -23.8% | -24.9% | -10.6%
13 | CC1=C(/C=C/C(C)=C/C=C/C(C)=C/C=C/C=C(C)/C=C/C=C(C)/C=C/C2=C(C)CCCC2(C)C)C(C)(C)CCC1 | -23.6% | -13.6% | -1.69%
14 | CN1CCC[C@@H]1CCO[C@](C)(c1ccccc1)c1ccc(Cl)cc1 [Clemastine Fumarate] | 6.24% | 4.09% | 2.26%
15 | CC(=O)[C@@]1(O)C=C(O[C@H]2C[C@H](N)[C@H](O)[C@H](C)O2)c2c(c(O)c3c(O)c4ccccc4c(O)c3c2O)C1 [Idarubicin HCl] | 87.1% | -34.3% | -13%
16 | N#Cc1ccc(O[C@H]2CC[C@H](NC(=O)c3ccc(N4CCC(CN5CCN(c6cc7c(cc6F)C(=O)N(C6CCC(=O)NC6=O)C7=O)CC5)CC4)nn3)CC2)cc1Cl (stereo partly drawn) | -5.24% | 6.3% | -0.69%
17 | Clc1ccc(COC(Cn2ccnc2)c2ccc(Cl)cc2Cl)cc1 (stereo not drawn) [Econazole Nitrate] | -40.1% | 3.6% | 4.02%
18 | O=C(O)c1ccccc1Nc1ccc(CCc2ccc(Cl)c(Cl)c2)cc1 | -23.6% | 8.33% | 0.125%
19 | O=C(NCc1ccc(OC(F)(F)F)cc1)C1c2ccccc2C(=O)N1C1CCOCC1 (stereo not drawn) | -25.8% | -2.6% | -1.02%
20 | CC(C)N(CCC(=O)c1ccc2ccccc2c1)Cc1ccccc1 | -41.5% | -2.68% | 0.035%
21 | COC(=O)/C=C/c1cc(O)ccc1O [erbstatin-analog] | -21.1% | -32.8% | -11.6%
22 | O=C(OC)C1=C(C)NC(C)=C(C(OCCCN3CCC(C4=CC=CC=C4)(C5=CC=CC=C5)CC3)=O)[C@@H]1[C@]2=CC=CC([N+]([O-])=O)=C2 [dexniguldipine] | -24.7% | -15.1% | -5.83%

Row | SMILES | inhibition of IKZF1 HTRF signal [1] | relative growth in counter assay [2] | relative growth recovery [3]
23 | NCCNc1ccc(NCCN)c2c1C(=O)c1ccncc1C2=O.O=C(O)/C=C\C(=O)O.O=C(O)/C=C\C(=O)O [Pixantrone (dimaleate)] | -28.2% | -13% | -1.7%
24 | CCCCC1OC(=O)c2ccccc21 (stereo not drawn) [Butylphthalide] | -30.6% | 1.67% | 1.08%
25 | Cn1c(=O)n(-c2ccc(C(C)(C)C#N)cc2)c2c3cc(-c4cnc5ccccc5c4)ccc3ncc21 [Dactolisib (BEZ235, NVP-BEZ235)] | 46.7% | -20.5% | -7.88%
26 | C[C@H]1[C@H](OC(=O)CCC(=O)O)O[C@@H]2O[C@@]3(C)CC[C@H]4[C@H](C)CC[C@@H]1[C@@]24OO3 | 37.4% | -30% | -9.71%
27 | COc1cccc2c(O)c3c(O)c4c(c(O)c3c(O)c12)=C(O[C@H]1C[C@H](N)[C@@H](O)[C@H](C)O1)C[C@](O)(C(=O)CO)C=4 [Epirubicin HCl] | 24% | -34.6% | -13.6%
28 | O=C(c1ccc(Nc2nccc(-c3cc4ccccc4s3)n2)cc1)N1CCC(N2CCCC2)CC1 | -31.3% | -35.2% | -14.3%
29 | Clc1ccc(C(Cn2ccnc2)OCc2ccc(Sc3ccccc3)cc2)c(Cl)c1 (stereo not drawn) [Fenticonazole nitrate] | -51.2% | -4.73% | 0.87%
30 | CN1CCCC1CCOC(C)(c1ccccc1)c1ccc(Cl)cc1 (stereo not drawn) [Clemastine fumarate] | 11% | 6.63% | 5.08%
31 | Cc1ccc(S(=O)(=O)NC(=O)NN2CC3CCCC3C2)cc1 (stereo not drawn) | -29.9% | 3.82% | 1.34%
32 | NS(=O)(=O)c1ccc(S(=O)(=O)Nc2cccc3c(Cl)c[nH]c23)cc1 [Indisulam] | -6.45% | -24.4% | -3.02%
33 | CCN(CC)CCNc1ccc(CO)c2sc3ccccc3c(=O)c12 [Hycanthone] | -30.4% | -31.9% | -12.3%
34 | CCCSc1ccc2[nH]c(NC(=O)OC)nc2c1 | -15.2% | -32.2% | -11.2%
35 | CN(C)CC/C=C1\c2ccccc2CSc2ccccc21 [dosulepin] | -26.3% | -9.29% | -1.36%
36 | COC(=O)Nc1nc2cc(SC(C)C)ccc2[nH]1 [methiazole] | 36.1% | -32.7% | -10.8%
37 | O=c1c(O)c(-c2cc(O)c(O)c(O)c2)oc2cc(O)cc(O)c12 [Myricetin (Cannabiscetin)] | 18.8% | -1.64% | -0.905%
38 | COc1cccc2c1C(=O)c1c(O)c3c(c(O)c1C2=O)C[C@@](O)(/C(CO)=N/NC(=O)CCCCCN1C(=O)C=CC1=O)C[C@@H]3O[C@H]1C[C@H](N)[C@H](O)[C@H](C)O1 [Aldoxorubicin] | -9% | -35.5% | -14%
39 | Clc1ccc(CSC(Cn2ccnc2)c2ccc(Cl)cc2Cl)cc1 (stereo not drawn) [Sulconazole Nitrate] | -32.3% | -8.02% | -2.21%
40 | O=C(NC(NC(=S)Nc1ccc(F)c([N+](=O)[O-])c1)C(Cl)(Cl)Cl)C(c1ccccc1)c1ccccc1 (stereo not drawn) | -19.4% | -20.4% | -10.6%
41 | C=CC(=O)Nc1cccc(Oc2nc(Nc3ccc(N4CCN(C)CC4)cc3)nc3ccsc23)c1 [Olmutinib] | -18.2% | -23.3% | -7.07%
42 | Nc1ncc(Cc2ccc(Br)cc2)s1 | -28.6% | -1.27% | -1.02%
43 | CC(C)[C@H]1c2ccc(F)cc2CC[C@@]1(CCN(C)CCCc1nc2ccccc2[nH]1)OC(=O)C1CC1 | -25.9% | -31.9% | -9.29%
44 | CC1(C)C(=O)N=C2C1=C(O)C(=O)c1ccccc12 | 80% | -34.8% | -12.4%

Row | SMILES | inhibition of IKZF1 HTRF signal [1] | relative growth in counter assay [2] | relative growth recovery [3]
45 | COCCOC(=O)C1=C(C)NC(C)=C(C(=O)OC(C)C)C1c1cccc([N+](=O)[O-])c1 (stereo not drawn) | -29.4% | -11.4% | 6.1%
46 | NC(=O)C(c1ccccc1)(c1ccc(F)cc1)c1ccc(F)cc1 [Senicapoc] | -28.5% | 2.14% | -0.855%
47 | COC(=O)Nc1nc2cc(C(=O)c3ccc(F)cc3)ccc2[nH]1 | -13.6% | -8% | -4.8%
48 | CNC(=O)c1cccc(-c2ccc3c(N4CCOC[C@@H]4C)nc(N4CCOC[C@@H]4C)nc3n2)c1 [Vistusertib (AZD2014)] | 69.4% | -33% | -12.9%
49 | COC(=O)c1c(C)[nH]c(C)c1C(=O)c1ccccc1Cc1ccccc1 | -37.4% | 36.9% | 66.8%
50 | CCN(CC)CCOc1ccc2c(c1)C(=O)c1cc(OCCN(CC)CC)ccc1-2 | -2.01% | -26.5% | -8.99%
51 | NC(=O)N/N=C/c1ccc([N+](=O)[O-])o1 | -34.9% | -3.72% | -4.82%
52 | FC(F)(F)c1cc(NC(=S)Nc2ccc(Br)cc2-c2nnn[nH]2)cc(C(F)(F)F)c1 | -39% | -37.2% | -1.23%
53 | Nc1ccc(/N=N/c2ccccc2)c(N)n1 | -28.9% | -3.22% | -1.03%
54 | CC(=NNc1nnc2c(n1)[nH]c1c(C)cccc12)c1ccccn1 | 40.7% | -31.6% | -12.7%
55 | CN(C)CCCN1c2ccccc2Sc2ccc(C(F)(F)F)cc21 | -28.3% | 6.11% | 1.67%
56 | CO/N=C1\C[C@]2(C[C@@H]3C[C@@H](C/C=C(\C)C[C@@H](C)/C=C/C=C4\CO[C@@H]5[C@H](O)C(C)=C[C@@H](C(=O)O3)[C@]45O)O2)O[C@H](/C(C)=C/C(C)C)[C@H]1C | -19.4% | -0.37% | -1.09%
57 | C=C1C(=O)O[C@H]2[C@H]1CC/C(C)=C/CC[C@@]1(C)O[C@@H]21 [parthenolide] | -47.4% | -33% | -10.5%
58 | CN(CC3)C[C@@H](O)[C@H]3[C@]1=C(OC(C4=CC=CC=C4Cl)=CC2=O)C2=C(O)C=C1O [alvocidib] | -30.5% | -35.2% | -12.5%
59 | O=C1NC(=O)/C(=C/c2ccc(-c3ccc(F)cc3O)o2)S1 | -15.8% | -7.95% | -0.795%
60 | O=C(CCCCCCC(O)=NO)Nc1ccccc1 [Vorinostat] | -44.5% | -31.4% | -10.3%
61 | CC(=O)N(OCc1ccccc1)[C@@H]1c2cc(C#N)ccc2OC(C)(C)[C@H]1O | -1.85% | 4.48% | -0.925%
62 | OCCN1CCN(CCCN2c3ccccc3Sc3ccc(C(F)(F)F)cc32)CC1 | -11.9% | 12% | 3.6%
63 | CN1C(=O)CC(C)(c2ccccc2)C1=O (stereo not drawn) | 19.8% | 7.33% | 3%
64 | Clc1ccc(C(Cn2ccnc2)OCc2csc3c(Cl)cccc23)c(Cl)c1 (stereo not drawn) [Sertaconazole] | -18.6% | 3.66% | 1.54%
65 | COc1ccc(CCN(C)CCc2ccc(OC)c(OC)c2)cc1OC | -8.39% | 5.51% | 1.83%
66 | CCCC(=O)C1CCN(c2ncnc3c2CN(C(=O)c2ccc(-c4ccccc4)cc2)CC3)CC1 | -10.8% | 18% | 4.94%
